Measurements: PubChem BioAssay (NCATS)
Inconclusive results are not listed. Values without a mark were called inactive. Calls of active or inactive are those of the source. The call rests on the fitted dose curve; in most records, active means well fitted inhibition curve with a large enough effect; inconclusive means small, poorly fitted or top-dose-only effect; inactive means flat fitted curve, though single readings scatter.

tested on: Zika virus NS2B-NS3 protease; assay: Primary screen GU AMC qHTS for Zika virus inhibitors (AID 1347154); details: Zika NS2B-NS3 unlinked protease, AMC fluorogenic substrate; series mostly up to 54.1 µM; activity change, negative = inhibition: at the top concentration;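 further: 0% = no-inhibitor control and -100% = no-enzyme control; nearly all actives have a fitted effect of over 70% in size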
Summary of the method: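 Fluorogenic AMC-substrate cleavage by noncovalent NS2B-NS3 protease complex (25 nM, pH 8.0 Tris buffer with Tween 20) followed for 15 minutes at room temperature (~20% conversion). Percent inhibition from ex340/em450 signal change, fitted by 4-parameter Hill equation.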

| Compound | activity change, negative = inhibition | Potency |
| --- | --- | --- |
| Cc1c(F)c(N2CCNC(C)C2)cc2c1c(=O)c(C(=O)O)cn2C1CC1 (centres undefined) | -10.1% | – |
| NC[C@H]1O[C@H](O[C@H]2[C@H](O)[C@@H](O[C@H]3O[C@H](CO)[C@@H](O)[C@H](N)[C@H]3O)[C@H](N)C[C@@H]2N)[C@H](N)[C@@H](O)[C@@H]1O | 4.48% [at 25.8 µM] | – |
| C[C@]12CCC(=O)C=C1CC[C@H]1[C@@H]3CC[C@](O)(C(=O)CO)[C@@]3(C)C[C@H](O)[C@@]12F | -4.51% | – |
| CCN(CC)CCNC(=O)COc1ccc(Cl)cc1 | -3.86% | – |
| Nc1ccc(C(=O)Nc2ccccc2N)cc1 | -5.85% | – |
| O=C1c2ccccc2C(=O)C1c1ccccc1 | -5.4% | – |
| C[C@@H]1C[C@H]2[C@@H]3CCC4=CC(=O)C=C[C@]4(C)[C@@]3(F)[C@@H](O)C[C@]2(C)[C@H]1C(=O)CO | -0.653% | – |
| NC(=O)CC[C@@H]1NC(=O)[C@H](Cc2ccccc2)NC(=O)[C@H](Cc2ccc(O)cc2)NC(=O)CCSSC[C@@H](C(=O)N2CCC[C@H]2C(=O)N[C@@H](CCCN=C(N)N)C(=O)NCC(N)=O)NC(=O)[C@H](CC(N)=O)NC1=O | -3.23% | – |
| COc1cccc2c1C(=O)c1c(O)c3c(c(O)c1C2=O)C[C@@](O)(C(=O)CO)C[C@@H]3O[C@H]1C[C@H](N)[C@H](O)[C@H](C)O1 | -4.23% | – |
| CC/C(=C(/CC)c1ccc(O)cc1)c1ccc(O)cc1 | -11.2% | – |
| CC(=O)OCC(=O)[C@@]12OC(C)(C)O[C@@H]1C[C@H]1[C@@H]3C[C@H](F)C4=CC(=O)C=C[C@]4(C)[C@@]3(F)[C@@H](O)C[C@@]12C | -3.14% | – |
| CC1(C)OC[C@@H](COC(=O)CCc2ccc(OC[C@@H](O)CNCCNC(=O)N3CCOCC3)cc2)O1 | 2.41% | – |
| CC(Cc1ccccc1)(NC(=O)CN)c1ccccc1 (centres undefined) | – | inactive |
| Nc1ccc(C(=O)O)cc1 | -1.58% | – |
| OCc1ccccc1O | -2.78% | – |
| NC(=O)c1cc[n+](CC2=C(C(=O)[O-])N3C(=O)[C@@H](NC(=O)Cc4cccs4)[C@H]3SC2)cc1 | -6.28% | – |
| c1ccc(OCc2ccc(CCCN3CCOCC3)cc2)cc1 | -1.47% | – |
| CC(C)=CCC1C(=O)N(c2ccccc2)N(c2ccccc2)C1=O | -6.09% | – |
| CCCCCCCCCCCCCCCCCC(=O)OCC(O)CO (centres undefined) | -3.25% | – |
| CCCCCC=CCC=CCCCCCCCC(=O)OCC | -14% | – |

| Compound | activity change, negative = inhibition | Potency |
| --- | --- | --- |
| CC1=C(C(=O)O)N2C(=O)[C@@H](NC(=O)[C@H](N)c3ccc(O)cc3)[C@H]2SC1 | -7.8% | – |
| CCOC(=O)n1ccn(C)c1=S | -2.66% | – |
| CCCCCCc1ccc(O)cc1O | -11.8% | – |
| NCCc1ccn[nH]1 | 0.908% | – |
| O=c1ccc2ccccc2o1 | -5.6% | – |
| C[C@]12CCC(=O)C=C1[C@@H]1C[C@@H]1[C@H]1[C@@H]3[C@@H]4C[C@@H]4[C@@]4(CCC(=O)O4)[C@@]3(C)CC[C@@H]12 | 2.98% | – |
| NC(CS)C(=O)O (centres undefined) | 0.751% | – |
| N[C@H](Cc1c[nH]c2ccccc12)C(=O)O | -8.92% | – |
| CCCN1CCCC[C@H]1C(=O)Nc1c(C)cccc1C | -5.64% | – |
| CC(C)(C(=O)c1cccnc1)c1cccnc1 | -0.652% | – |
| COC(=O)[C@@H]1CC2=CC(=O)CC[C@]2(C)[C@@]23O[C@@H]2C[C@@]2(C)[C@@H](CC[C@@]24CCC(=O)O4)[C@H]13 | -4.56% | – |
| CCCCCCCCCCOCC(O)CN (centres undefined) | -4.11% | – |
| NC(CO)(CO)CO | 0.809% | – |
| OC[C@H]1O[C@@H](n2cnc3c(=S)nc[nH]c32)[C@H](O)[C@@H]1O | -0.86% | – |
| CN1CCC(=C2c3ccccc3Sc3ccccc32)CC1 | -2.58% | – |
| C[C@@H]1CN(CCCn2c3ccccc3c3ccccc32)C[C@H](C)N1 | – | inactive |
| O=C(OCC(O)CO)c1ccccc1Nc1ccnc2cc(Cl)ccc12 (centres undefined) | -3.56% | – |
| C[C@@H](CN(C)C)CN1c2ccccc2Sc2ccccc21 | -2.91% | – |
| C[C@@H]1C[C@H]2[C@@H]3C[C@H](F)C4=CC(=O)C(Cl)=C[C@]4(C)[C@@]3(F)[C@@H](O)C[C@]2(C)[C@@]1(O)C(=O)CO | -0.0967% | – |
